Results taken from PubChem BioAssay (EPA / NIEHS).
Results filed as inconclusive are left out. Calls of active or inactive are those of the source. The calls were made as follows, unless noted: active = hit-call score of the fitted dose curve at least 0.9, where 1 is the maximum; inactive = score below 0.9.

Assays:
[1] = molecular target: Glucocorticoid receptor (Homo sapiens) (UniProt P04150); assay: ATG_GR_TRANS: Attagene TRANS-FACTORIAL HepG2 Assay for human Glucocorticoid Receptor (GR) (AID 2282978; active = hit-call score of the fitted dose curve at least 0.9, where 1 is the maximum;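 also: activators score as hits since higher reporter transcript over DMSO is fitted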); conditions: HepG2 Attagene TRANS GR reporter, mRNA transcription
In short: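 Readout is reporter transcript from a chimeric GR-Gal4 acting on GAL4-UAS in transfected human HepG2 liver cells after 24 h exposure, quantified by RT-PCR and capillary electrophoresis. Activation fitted upward against DMSO.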

[2] = molecular target: Bile acid receptor (Homo sapiens) (UniProt Q96RI1); assay: ATG_FXR_TRANS: Attagene TRANS-FACTORIAL HepG2 Assay for Farnesoid X Receptor (FXR) (AID 2282979; active = hit-call score of the fitted dose curve at least 0.9, where 1 is the maximum;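 also: hits raise reporter mRNA above DMSO so AC50 marks FXR activation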); conditions: HepG2 Attagene TRANS FXR-GAL4 reporter transcription
In short: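 After 24 h chemical treatment of transfected HepG2 cells, GAL4-UAS reporter transcripts driven by an exogenous FXR-GAL4 fusion were measured by RT-PCR and capillary electrophoresis. Increases over DMSO were fitted.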

[3] = molecular target: Oxysterols receptor LXR-beta (Homo sapiens) (UniProt P55055); assay: ATG_LXRb_TRANS: Attagene TRANS-FACTORIAL HepG2 Assay for human Liver X Receptor beta (LXRb) (AID 2282981; active = hit-call score of the fitted dose curve at least 0.9, where 1 is the maximum); conditions: HepG2 Attagene TRANS GAL4-LXRb reporter, mRNA
In short: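 After 24 h of chemical treatment, transfected HepG2 cells yield total RNA; reporter cDNA is PCR-amplified, FAM-labelled, HpaI-cut and run on capillary electrophoresis. Signal reflects chimeric LXRb-Gal4 activity on GAL4-UAS reporters.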

[4] = ATG_M_06_TRANS: Attagene TRANS-FACTORIAL HepG2 Assay for M06 Transcription Factor (Internal Marker) (AID 2282983; active = hit-call score of the fitted dose curve at least 0.9, where 1 is the maximum); conditions: HepG2 Attagene TRANS M06 internal marker reporter
In short: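 Multi-reporter-transfected HepG2, 24 h treatment; reporter transcripts quantified via RT-PCR, primer-extension labelling and CE. DMSO-normalized gain-of-signal fit.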

[5] = molecular target: Nuclear receptor subfamily 4 group A member 2 (Homo sapiens) (UniProt P43354); assay: ATG_NURR1_TRANS: Attagene TRANS-FACTORIAL HepG2 Assay for human Nuclear Receptor Related Protein 1 (NURR1) (AID 2282985; active = hit-call score of the fitted dose curve at least 0.9, where 1 is the maximum); conditions: HepG2 Attagene TRANS reporter, mRNA readout
In short: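 Measures transcriptional activation by an exogenous NR-Gal4 chimera in transfected HepG2 liver cells. After 24 h, reporter RNA is reverse-transcribed, amplified and resolved by capillary electrophoresis; DMSO defines baseline.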

[6] = molecular target: Transcriptional activator Myb (Homo sapiens) (UniProt P10242); assay: ATG_Myb_CIS: Attagene CIS-FACTORIAL HepG2 Assay for human Myeloblastosis (Myb) Proto-Oncogene Transcription Factor (AID 2282986); conditions: HepG2 Attagene CIS-FACTORIAL Myb reporter transcription; actives raise or lower the signal
In short: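 Reporter mRNA is quantified by RT-PCR and capillary electrophoresis 24 h after dosing HepG2 cells transfected with cis-regulated reporter units, which track endogenous transcription factor activity. Gain and loss of signal are fitted versus DMSO baseline.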

[7] = molecular target: Nuclear respiratory factor 1 (Homo sapiens) (UniProt Q16656); assay: ATG_NRF1_CIS: Attagene CIS-FACTORIAL HepG2 Assay for human Nuclear Respiratory Factor 1 (NRF1) Orphan Gene (AID 2282987); conditions: HepG2 NRF1 cis-element reporter, Attagene multiplex; actives raise or lower the signal
In short: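 Endogenous NRF1-driven reporter transcription in transfected HepG2 cells after 24 h treatment. Readout: RT-PCR products, 6-FAM labelled and resolved by capillary electrophoresis; changes fitted both directions relative to DMSO.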

[8] = ATG_NFI_CIS: Attagene CIS-FACTORIAL HepG2 Assay for human Nuclear Factor I (NFI) (AID 2282989); conditions: HepG2 cis-regulatory reporter, NFI response element transcription; actives raise or lower the signal
In short: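 Multiplexed cis-reporter system in human HepG2 cells reports native TF activity as reporter mRNA induction 24 h post-dose. Fragments labelled with 6-FAM, HpaI-digested and resolved by capillary electrophoresis; activity fitted both directions versus DMSO.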

[9] = molecular target: Myc proto-oncogene protein (Homo sapiens) (UniProt P01106); assay: ATG_Myc_CIS: Attagene CIS-FACTORIAL HepG2 Assay for human Myelocytomatosis (Myc) Proto-Oncogene Transcription Factor (AID 2282990); conditions: HepG2, Attagene cis-reporter transcription factor activity; actives raise or lower the signal
In short: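 After 24 h chemical treatment of HepG2 cells carrying multiplexed cis-regulated reporter constructs, reporter transcripts quantified by RT-PCR and capillary electrophoresis of fluorescent fragments. Gain or loss fitted against DMSO baseline.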

[10] = ATG_NF_kB_CIS: Attagene CIS-FACTORIAL HepG2 Assay for human Nuclear Factor Kappa B (NF-kB) (AID 2282991); conditions: HepG2 Attagene cis-factorial NF-kB reporter mRNA; actives raise or lower the signal
In short: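 Readout is reporter transcript level, gain or loss versus DMSO, measured 24 h post-dose via RT-PCR, fluorescent labelling and capillary electrophoresis. Human HepG2 liver cells carried transiently transfected CIS reporter constructs reflecting endogenous factors.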

[11] = ATG_NRF2_ARE_CIS: Attagene CIS-FACTORIAL HepG2 Assay for human Nuclear Factor Erythroid 2 Related Factor 2 (NFR2) response to Antioxidant Response Elements (ARE) (AID 2282992); conditions: HepG2 Attagene ARE/NRF2 reporter, transcription factor activity; actives raise or lower the signal;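 as to AC50: reporter mRNA level measured by RT-PCR and capillary electrophoresis fluorescence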
In short: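 Fluorescence intensity of reporter-specific cDNA fragments, separated by capillary electrophoresis, reflects mRNA induction in transfected HepG2 cells at 24 h. Activity is fitted bidirectionally, DMSO serving as baseline.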

[12] = ATG_Oct_MLP_CIS: Attagene CIS-FACTORIAL HepG2 Assay for human Octamer-Binding Transcription Factor (Oct) (AID 2282993); conditions: HepG2 Attagene cis-factorial Oct reporter, mRNA; actives raise or lower the signal
In short: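 After 24 h compound exposure, transfected HepG2 cells were lysed for total RNA; reporter-specific cDNA was PCR-amplified, fluorescently labelled and sized by capillary electrophoresis. Bidirectional curve fitting used DMSO as baseline.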

[13] = BSK_3C_TissueFactor: BioMAP Diversity Plus: 3C Assay for Tissue Factor Biomarker Activity (AID 2282997); conditions: BioMAP 3C HUVEC, tissue factor biomarker readout; actives raise or lower the signal
In short: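 In this endothelial system, HUVEC are treated for 24 h and Tissue Factor is assessed by ELISA, normalised to DMSO.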

[14] = BSK_3C_uPAR: BioMAP Diversity Plus: 3C Assay for Urokinase-type plasminogen activator receptor (uPAR) Biomarker Activity (AID 2282998); conditions: BioMAP 3C HUVEC, uPAR biomarker ELISA; actives raise or lower the signal
In short: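 Values derive from bidirectional curve fitting relative to DMSO, which served as baseline of activity. uPAR was measured by ELISA in human umbilical vein endothelial primary cultures 24 h after compound addition.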

[15] = BSK_3C_VCAM1: BioMAP Diversity Plus: 3C Assay for Vascular cell adhesion molecule 1 (VCAM1) Biomarker Activity (AID 2282999); conditions: BioMAP 3C HUVEC, VCAM1 ELISA, cytokine-stimulated; actives raise or lower the signal
In short: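 Activity fitted in both directions relative to DMSO, with ELISA measurement of the surface marker on primary HUVEC (3C) at 24 h post-treatment; parallel SRB staining (0.1% SRB, TCA-fixed, 560 nm) flagged overt cytotoxicity.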

[16] = BSK_4H_Eotaxin3: BioMAP Diversity Plus: 4H Assay for Eotaxin 3 Biomarker Activity (AID 2283000); conditions: primary human endothelial cells (HUVEC); actives raise or lower the signal
In short: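 ELISA quantitation of CCL26 (Eotaxin-3) protein from chemically dosed human vascular endothelial cells at 24 h; increases and decreases both scored relative to DMSO-treated baseline.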

[17] = ATG_M_32_TRANS: Attagene TRANS-FACTORIAL HepG2 Assay for M32 Transcription Factor (Internal Marker) (AID 2282984; active = hit-call score of the fitted dose curve at least 0.9, where 1 is the maximum;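 also: transcript level of a background control reporter unit measured by RT-PCR and capillary electrophoresis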); conditions: HepG2 Attagene TRANS M32 internal marker reporter
In short: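 Cell-based TRANS-format assay in HepG2: exogenous chimeric GAL4 reporter units transiently expressed, compounds applied 24 h. Reporter mRNA detected by RT-PCR plus capillary electrophoresis; this readout is an internal background marker.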

[18] = molecular target: Cellular tumor antigen p53 (Homo sapiens) (UniProt P04637); assay: ATG_p53_CIS: Attagene CIS-FACTORIAL HepG2 Assay for human p53 Transcription Factor (AID 2282994); conditions: HepG2 p53 cis-element reporter, Attagene mRNA; actives raise or lower the signal
In short: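 Transiently transfected HepG2 (multiple cis reporter transcription units); exposure 24 h; reporter RNA via RT-PCR, 6-FAM extension, 2 h HpaI digest at 37 C, CE detection; DMSO baseline.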

[19] = molecular target: Oxysterols receptor LXR-alpha (Homo sapiens) (UniProt Q13133); assay: ATG_LXRa_TRANS: Attagene TRANS-FACTORIAL HepG2 Assay for human Liver X Receptor alpha (LXRa) (AID 2282980; active = hit-call score of the fitted dose curve at least 0.9, where 1 is the maximum); conditions: HepG2 Attagene TRANS reporter, LXRa transactivation
In short: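 In this multiplexed TRANS system, compounds act on HepG2 cells carrying GAL4-UAS reporter units and a receptor-GAL4 fusion for 24 h. Induced reporter RNA is amplified, fluorescently labelled and sized by capillary electrophoresis, with DMSO as baseline.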

[20] = molecular target: Hepatocyte nuclear factor 4-alpha (Homo sapiens) (UniProt P41235); assay: ATG_HNF4a_TRANS: Attagene TRANS-FACTORIAL HepG2 Assay for human Hepatocyte Nuclear Factor 4 alpha (HNF4a) (AID 2282982; active = hit-call score of the fitted dose curve at least 0.9, where 1 is the maximum); conditions: HepG2 HNF4a transactivation reporter, mRNA readout
In short: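 Multiplexed reporter assay: transfected HepG2, 24 h exposure, total RNA → oligo(dT) RT → PCR → 6-FAM extension → HpaI digest → CE fluorescence. DMSO = negative control.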

Measured: AC50

Chain of Myc proto-oncogene protein (Homo sapiens) (P01106 whole entry, looked up, the tested form may be a part): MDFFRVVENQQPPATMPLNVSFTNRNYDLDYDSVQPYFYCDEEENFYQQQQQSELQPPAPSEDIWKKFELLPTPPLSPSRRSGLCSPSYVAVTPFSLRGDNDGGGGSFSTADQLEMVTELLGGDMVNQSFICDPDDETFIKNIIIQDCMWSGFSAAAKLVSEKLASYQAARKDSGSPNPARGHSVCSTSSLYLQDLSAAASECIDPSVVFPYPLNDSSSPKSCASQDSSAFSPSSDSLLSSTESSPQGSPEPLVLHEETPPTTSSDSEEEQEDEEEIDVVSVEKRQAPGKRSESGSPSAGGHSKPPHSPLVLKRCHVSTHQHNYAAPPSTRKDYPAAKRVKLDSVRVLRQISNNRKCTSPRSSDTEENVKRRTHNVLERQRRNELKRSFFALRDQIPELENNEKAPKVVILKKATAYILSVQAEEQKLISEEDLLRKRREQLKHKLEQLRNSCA
Chain of Glucocorticoid receptor (Homo sapiens) (P04150 whole entry, looked up, the tested form may be a part): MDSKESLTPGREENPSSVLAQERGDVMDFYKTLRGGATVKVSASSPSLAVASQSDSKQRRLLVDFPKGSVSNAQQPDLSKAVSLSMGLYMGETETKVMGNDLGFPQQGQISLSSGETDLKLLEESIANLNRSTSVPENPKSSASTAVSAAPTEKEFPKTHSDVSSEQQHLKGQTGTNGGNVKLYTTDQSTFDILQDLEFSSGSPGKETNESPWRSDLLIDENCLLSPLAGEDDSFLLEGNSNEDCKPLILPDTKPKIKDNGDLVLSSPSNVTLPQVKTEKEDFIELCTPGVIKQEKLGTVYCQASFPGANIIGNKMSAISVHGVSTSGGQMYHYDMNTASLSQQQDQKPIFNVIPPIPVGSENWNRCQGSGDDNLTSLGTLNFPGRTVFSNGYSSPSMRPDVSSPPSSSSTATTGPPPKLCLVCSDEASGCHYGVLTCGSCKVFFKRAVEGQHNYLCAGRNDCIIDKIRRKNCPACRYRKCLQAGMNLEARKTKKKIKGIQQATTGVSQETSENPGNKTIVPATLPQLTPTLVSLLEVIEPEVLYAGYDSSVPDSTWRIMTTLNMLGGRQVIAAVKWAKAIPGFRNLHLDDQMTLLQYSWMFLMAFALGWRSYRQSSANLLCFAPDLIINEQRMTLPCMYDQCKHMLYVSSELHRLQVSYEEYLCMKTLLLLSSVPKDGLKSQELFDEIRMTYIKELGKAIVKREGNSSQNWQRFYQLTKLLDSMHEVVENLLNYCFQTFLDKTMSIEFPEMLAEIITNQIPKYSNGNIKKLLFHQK
Chain of Bile acid receptor (Homo sapiens) (Q96RI1 whole entry, looked up, the tested form may be a part): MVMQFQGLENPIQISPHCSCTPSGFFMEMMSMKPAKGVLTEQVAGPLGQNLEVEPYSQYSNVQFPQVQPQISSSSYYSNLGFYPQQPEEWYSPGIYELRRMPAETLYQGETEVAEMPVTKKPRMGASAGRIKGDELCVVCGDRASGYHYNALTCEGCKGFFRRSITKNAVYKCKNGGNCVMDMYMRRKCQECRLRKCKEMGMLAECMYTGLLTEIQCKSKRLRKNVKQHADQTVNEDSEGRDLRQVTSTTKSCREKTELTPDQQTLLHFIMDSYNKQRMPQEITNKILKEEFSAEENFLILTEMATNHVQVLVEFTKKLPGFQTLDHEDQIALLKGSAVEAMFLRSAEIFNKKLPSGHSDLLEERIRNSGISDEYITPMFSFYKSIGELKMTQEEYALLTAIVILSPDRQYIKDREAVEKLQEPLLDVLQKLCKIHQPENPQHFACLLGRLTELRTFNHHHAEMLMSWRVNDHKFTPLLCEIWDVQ
Chain of Nuclear respiratory factor 1 (Homo sapiens) (Q16656 whole entry, looked up): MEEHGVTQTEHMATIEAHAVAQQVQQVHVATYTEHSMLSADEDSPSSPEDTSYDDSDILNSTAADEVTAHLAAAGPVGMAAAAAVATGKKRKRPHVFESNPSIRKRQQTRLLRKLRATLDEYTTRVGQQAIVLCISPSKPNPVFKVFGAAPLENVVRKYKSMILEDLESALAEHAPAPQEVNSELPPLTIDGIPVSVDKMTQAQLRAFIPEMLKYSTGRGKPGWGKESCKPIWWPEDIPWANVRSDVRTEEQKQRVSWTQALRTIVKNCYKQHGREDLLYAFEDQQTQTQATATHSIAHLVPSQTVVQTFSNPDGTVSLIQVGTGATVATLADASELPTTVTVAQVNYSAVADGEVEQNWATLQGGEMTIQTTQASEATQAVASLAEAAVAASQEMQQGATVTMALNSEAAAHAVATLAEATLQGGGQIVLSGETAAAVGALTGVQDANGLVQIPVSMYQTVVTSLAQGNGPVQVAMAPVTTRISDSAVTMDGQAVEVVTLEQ
Chain of Oxysterols receptor LXR-beta (Homo sapiens) (P55055 whole entry, looked up, the tested form may be a part): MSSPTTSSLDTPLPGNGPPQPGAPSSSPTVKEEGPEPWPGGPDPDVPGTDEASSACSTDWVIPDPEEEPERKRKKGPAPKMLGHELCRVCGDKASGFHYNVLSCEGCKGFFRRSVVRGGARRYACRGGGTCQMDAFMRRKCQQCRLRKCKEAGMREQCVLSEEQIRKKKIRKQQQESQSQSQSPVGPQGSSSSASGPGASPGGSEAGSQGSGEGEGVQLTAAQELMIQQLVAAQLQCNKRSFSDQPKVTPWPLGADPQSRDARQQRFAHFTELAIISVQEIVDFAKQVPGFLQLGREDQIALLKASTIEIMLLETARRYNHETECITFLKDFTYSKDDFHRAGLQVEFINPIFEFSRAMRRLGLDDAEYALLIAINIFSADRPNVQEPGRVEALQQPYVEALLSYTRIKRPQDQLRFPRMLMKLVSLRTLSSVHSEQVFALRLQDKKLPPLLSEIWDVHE
Chain of Hepatocyte nuclear factor 4-alpha (Homo sapiens) (P41235 whole entry, looked up): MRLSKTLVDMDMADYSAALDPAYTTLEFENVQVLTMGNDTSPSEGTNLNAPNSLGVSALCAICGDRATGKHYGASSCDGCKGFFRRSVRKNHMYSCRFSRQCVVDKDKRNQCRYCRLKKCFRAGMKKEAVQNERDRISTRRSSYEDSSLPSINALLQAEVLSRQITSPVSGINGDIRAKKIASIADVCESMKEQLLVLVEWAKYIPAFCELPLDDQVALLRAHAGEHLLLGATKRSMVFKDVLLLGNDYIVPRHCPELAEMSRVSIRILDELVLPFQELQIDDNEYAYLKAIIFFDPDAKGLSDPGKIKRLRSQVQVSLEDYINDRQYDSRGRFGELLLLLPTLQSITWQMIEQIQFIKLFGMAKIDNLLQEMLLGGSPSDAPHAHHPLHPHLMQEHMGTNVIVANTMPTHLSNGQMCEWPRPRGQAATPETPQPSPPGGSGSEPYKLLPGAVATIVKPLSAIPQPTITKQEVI
Chain of Transcriptional activator Myb (Homo sapiens) (P10242 whole entry, looked up): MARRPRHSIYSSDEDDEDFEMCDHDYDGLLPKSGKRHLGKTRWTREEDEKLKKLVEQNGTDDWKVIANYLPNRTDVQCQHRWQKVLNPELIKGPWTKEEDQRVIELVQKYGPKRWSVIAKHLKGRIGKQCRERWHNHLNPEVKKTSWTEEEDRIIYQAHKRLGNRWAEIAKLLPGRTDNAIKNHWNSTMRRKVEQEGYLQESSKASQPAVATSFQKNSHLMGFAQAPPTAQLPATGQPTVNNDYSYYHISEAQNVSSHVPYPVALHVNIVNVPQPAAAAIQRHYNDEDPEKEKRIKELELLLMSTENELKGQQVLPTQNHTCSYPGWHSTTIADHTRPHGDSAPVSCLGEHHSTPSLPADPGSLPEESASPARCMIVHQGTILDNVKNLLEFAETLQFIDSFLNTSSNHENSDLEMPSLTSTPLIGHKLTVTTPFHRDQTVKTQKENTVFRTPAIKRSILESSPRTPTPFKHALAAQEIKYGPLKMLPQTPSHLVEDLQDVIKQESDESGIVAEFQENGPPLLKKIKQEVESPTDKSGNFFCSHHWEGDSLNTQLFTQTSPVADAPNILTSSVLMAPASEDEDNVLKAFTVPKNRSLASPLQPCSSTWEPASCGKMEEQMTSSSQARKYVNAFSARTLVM
Chain of Cellular tumor antigen p53 (Homo sapiens) (P04637 whole entry, looked up): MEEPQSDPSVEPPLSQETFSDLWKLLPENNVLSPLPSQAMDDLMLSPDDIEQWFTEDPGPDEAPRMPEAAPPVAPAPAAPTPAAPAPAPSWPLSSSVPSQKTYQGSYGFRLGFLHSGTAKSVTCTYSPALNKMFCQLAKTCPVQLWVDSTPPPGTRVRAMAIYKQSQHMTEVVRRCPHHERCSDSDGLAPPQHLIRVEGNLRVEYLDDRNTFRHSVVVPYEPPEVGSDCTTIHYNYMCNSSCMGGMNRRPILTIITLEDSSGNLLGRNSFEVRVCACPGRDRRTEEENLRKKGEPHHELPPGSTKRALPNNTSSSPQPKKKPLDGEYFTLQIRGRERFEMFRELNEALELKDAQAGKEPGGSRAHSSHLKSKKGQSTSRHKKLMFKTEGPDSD
Chain of Nuclear receptor subfamily 4 group A member 2 (Homo sapiens) (P43354 whole entry, looked up, the tested form may be a part): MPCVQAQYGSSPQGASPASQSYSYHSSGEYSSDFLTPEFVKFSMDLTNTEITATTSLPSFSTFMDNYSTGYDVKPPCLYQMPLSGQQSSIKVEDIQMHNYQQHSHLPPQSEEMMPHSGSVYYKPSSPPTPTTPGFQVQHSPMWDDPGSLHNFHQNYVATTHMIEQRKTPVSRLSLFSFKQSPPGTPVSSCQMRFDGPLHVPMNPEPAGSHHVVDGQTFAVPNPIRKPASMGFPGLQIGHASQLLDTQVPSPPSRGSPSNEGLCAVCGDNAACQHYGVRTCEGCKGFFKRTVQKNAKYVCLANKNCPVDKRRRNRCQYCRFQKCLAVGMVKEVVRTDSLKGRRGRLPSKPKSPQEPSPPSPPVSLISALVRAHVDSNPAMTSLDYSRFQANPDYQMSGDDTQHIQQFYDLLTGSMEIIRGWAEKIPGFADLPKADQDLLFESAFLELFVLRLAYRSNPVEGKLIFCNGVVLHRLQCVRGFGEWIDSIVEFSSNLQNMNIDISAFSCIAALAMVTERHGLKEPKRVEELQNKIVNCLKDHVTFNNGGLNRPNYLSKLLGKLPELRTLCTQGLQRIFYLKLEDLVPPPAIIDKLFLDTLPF

CC(=O)O[C@]1(C(C)=O)CC[C@H]2[C@@H]3C[C@H](C)C4=CC(=O)CC[C@]4(C)[C@H]3CC[C@@]21C
inactive: [2] | [3] | [4] | [6] | [7] | [8] | [9] | [12] | [13] | [14] | [15] | [16]
active: [1] 0.354 µM | [5] 16.8 µM | [10] 20 µM | [11] 65.1 µM

CC(C)=CCC[C@H](C)CC=O
inactive: [1] | [2] | [3] | [4] | [17] | [5] | [6] | [7] | [8] | [9] | [11] | [12] | [18]

CCCC(C)C=O (configuration not stated)
inactive: [1] | [2] | [3] | [17] | [6] | [7] | [8] | [9] | [10] | [11] | [12] | [18]

COc1cc2ncnc(Nc3cccc(Cl)c3)c2cc1OC
inactive: [1] | [2] | [19] | [3] | [20] | [4] | [17] | [7] | [9] | [11]
active: [10] 40.8 µM | [12] 25 µM | [18] 1.57 µM

CCc1c(C)cc(N)c(CC)c1N
inactive: [1] | [2] | [20] | [17] | [5] | [6] | [7] | [8] | [9] | [10] | [11] | [12] | [18] | [13] | [14] | [15] | [16]

Cc1ccc2sc3cccc(C)c3c2c1
inactive: [1] | [2] | [20] | [4] | [6] | [9] | [10] | [11] | [12] | [18]

CCC(O)CO (configuration not stated)
inactive: [1] | [2] | [19] | [20] | [17] | [6] | [7] | [8] | [9] | [10] | [11] | [12] | [18]

O=C(Nc1ccccc1)c1cc([N+](=O)[O-])ccc1Cl
active: [11] 34.6 µM | [18] 68.6 µM
inactive: [1] | [2] | [19] | [3] | [4] | [17] | [5] | [8] | [9] | [10]

CC(C)c1ccc(C(C)C)cc1
inactive: [1] | [2] | [4] | [17] | [5] | [6] | [7] | [8] | [9] | [12]
active: [11] 162 µM | [18] 158 µM | [13] 29.4 µM | [14] 31.6 µM | [15] 35.3 µM | [16] 36 µM
